“And” between values parts separate entries of the source, which are not always exact repeats. Equal values may be shown once. Results filed as inconclusive are left out. Where a structure was tested more than once in an assay, its records may differ in their call. The source made the active and inactive calls. Unless noted, calls follow the shape of the dose curve; as a rule, active = well fitted curve in the direction sought with a large enough effect; inconclusive = small, poorly fitted or top-dose-only effect, or another doubt; inactive = no such curve, though single readings can be large; an effect the other way counts as inactive or inconclusive.
What was measured:
[1] = target: Guanine nucleotide-binding protein G(i) subunit alpha-1 (Homo sapiens) (UniProt P63096); experiment: qHTS Assay for Inhibitors of RGS12 GoLoco Motif Activity (Green Fluorophore) (AID 879);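 also: 0% = labeled peptide with Gαi1 and full inhibition = labeled peptide alone without protein; negative values mean loss of peptide binding seen as reduced polarization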
In short: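 A drop in FITC polarization marked displacement of the FITC-tagged RGS12 GoLoco peptide (10 nM) from Gαi1 (50 nM). Compounds were incubated 10 min at room temperature in Tris pH 7.5 buffer containing 150 mM NaCl, 0.1 mM GDP and 0.05% NP40; unlabeled peptide titration served as control.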

[2] = target: Cytochrome P450 2C9 (Homo sapiens) (UniProt P11712); experiment: qHTS Assay for Inhibitors and Substrates of Cytochrome P450 2C9 (AID 883); also: potency is read from the fitted curve at half-maximal effect; nearly all actives have a fitted effect of over 60% in size
In short: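 A luminogenic readout tracked human CYP2C9 (10nM) converting deoxyluciferin (100uM, at KM) in 25mM KPO4 during 60 min at 37C with regenerated NADPH. Values normalized to 57uM sulphaphenazole as complete inhibition.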

[3] = target: Cytochrome P450 2D6 (Homo sapiens) (UniProt P10635); experiment: qHTS Assay for Inhibitors and Substrates of Cytochrome P450 2D6 (AID 891); also: nearly all actives have a fitted effect of over 60% in size; also: potency is read from the fitted curve at half-maximal effect
In short: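 Luminescent read-out of luciferin formed by 5 nM human CYP2D6 demethylating 30 uM Luciferin-ME EGE (Km level) over 60 min at room temperature after NADPH regeneration addition. Data normalized to full inhibition by 1.43 uM quinidine.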

[4] = target: Cytochrome P450 2C19 (Homo sapiens) (UniProt P33261); experiment: qHTS Assay for Inhibitors and Substrates of Cytochrome P450 2C19 (AID 899); also: nearly all actives have a fitted effect of over 60% in size; also: potency is read from the fitted curve at half-maximal effect
In short: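 NADPH-dependent conversion of Luciferin-H EGE (10uM, at KM) by 5nM enzyme in 50mM KPO4, 60 min at 37C following 10 min compound preincubation. Stopped with luciferin detection buffer; luminescence read after 20 min.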

[5] = qHTS Assay for Identification of Small Molecule Agonists for Thrombopoietin (TPO) Signaling Pathway (AID 917); also: % is scaled to controls: 0 for no effect and ±100 for the full control effect
In short: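 Human TPO receptor–transfected Ba/F3 cells (murine, IL-3-dependent) in IL-3-deficient medium; compounds plus TPO at EC50, 26 pM final; 24 hrs, 37 C; GpIIb-luciferase luminescence after 10 min RT detection.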

[6] = target: Pyruvate kinase (Leishmania mexicana) (UniProt Q27686); experiment: qHTS Validation Assay for Inhibitors of Leishmania Mexicana Pyruvate Kinase (AID 945);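 also: 0% = DMSO only neutral control wells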
In short: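 Read-out: luminescence from PKLight stop/detection reagent, data normalized to DMSO. Reaction: 0.2 nM E451W LmPYK, 0.5 mM PEP, 0.1 mM ADP, pH 7.2, 1 h room temperature.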

[7] = target: Pyruvate kinase PKM (Homo sapiens) (UniProt P14618); experiment: qHTS Assay for Activators of Human Muscle Pyruvate Kinase (AID 954; active = well fitted curve in the direction sought with a large enough effect, not every such curve was filed as active;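 also: 0% = uninhibited enzyme and -100% = no enzyme or full thiadiazolimine inhibition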)
In short: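 A coupled luminescent readout tracked ATP made from ADP by purified PKM2. Final conditions included 0.1 nM enzyme, PEP and ADP at 0.5 and 0.1 mM, pH 7.2 imidazole buffer with BSA, and a one-hour room-temperature reaction.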

[8] = target: Alpha-galactosidase A (Homo sapiens) (UniProt P06280); experiment: Counterscreen for Glucocerebrosidase Inhibitors: qHTS Assay for Human alpha-Galactosidase at pH 4.5 (AID 992); also: 0% is about no effect
In short: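 Citrate buffer pH 4.5, Tween-20 0.005%. Enzyme 2 nM, substrate 80 uM, 20 min RT. Stop pH 10. Fluorescence Ex 365/Em 440. AC50 by Hill fit.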

[9] = target: alpha-glucosidase (Oryza sativa, rice) (UniProt Q653V4); experiment: Counterscreen for Glucocerebrosidase Inhibitors: qHTS Assay for Rice alpha-Glucosidase at pH 5.0 (AID 997);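 also: 0% = full activity with enzyme and -100% = basal without enzyme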
In short: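 Endpoint fluorogenic assay at pH 5.0: compounds (0.7 nM to 77 uM) titrated against 4 nM rice enzyme and 400 uM 4-MU-alpha-glucoside for 20 min at room temperature; NaOH/glycine stop, read ex 365/em 440 nm, Hill-fitted AC50.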

[10] = qHTS assay for small molecule activators of the nuclear factor-kappa B (NF-kB) signaling pathway (AID 651749; active = well fitted activation curve with a large enough effect in the signal ratio; the % refers to the signal ratio; also: % of control where 0% means no effect); conditions: NF-kB-bla ME-180 cells, beta-lactamase FRET ratio, 16 h; stronger effect = higher value
In short: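 Human ME-180 cervical cells with an NF-kB-bla construct; compounds added via 23 nL pin transfer, DMSO as vehicle; incubation 16 hr. Reporter activity measured by FRET disruption.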

[11] = qHTS assay for environmental chemicals that activate the Aryl hydrocarbon Receptor (AhR) signaling pathway (AID 651777); conditions: 1A2-DRE human hepatoma cells, luciferase, 24 h; activation: stronger effect = higher value; also: % of control where 0% means no effect; nearly all actives have a fitted effect of over 15% in size
In short: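 Following a 24 hr incubation with test chemicals at 37 C and 5% CO2, 1A2-DRE human hepatoma cells received One-Glo reagent; after 30 min at room temperature, luciferase output reflected CYP1A2 induction via AhR.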

[12] = qHTS assay for small molecule agonists of the antioxidant response element (ARE) signaling pathway measured by Nrf2-dependant transcriptional activity (AID 720636; active = well fitted curve in the direction sought with a large enough effect in the repeat runs; an effect the other way counts as inactive or inconclusive;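 also: HepG2 cells with an ARE-driven luciferase reporter; % of control where 0% means no effect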)
In short: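 ONE-Glo luminescence, read 30 min after reagent addition at room temperature, reflected ARE reporter activity in HepG2 cells that had been incubated with compound for 16 hr at 37 C in 1% dialyzed FBS.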

[13] = qHTS assay for small molecule agonists of the antioxidant response element (ARE) signaling pathway measured by Nrf2-dependant transcriptional activity - cell viability counter screen (AID 720653; active = well fitted curve in the direction sought with a large enough effect in the repeat runs; an effect the other way counts as inactive or inconclusive; also: % is scaled to controls: 0 for no effect and ±100 for the full control effect); conditions: ARE-bla HepG2 viability, CellTiter-Glo ATP luminescence, 16 h; stronger effect = lower value
In short: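 ARE-bla HepG2 cells (2,000/well) rested 5 hrs at 37C/5% CO2, then exposed to compounds in DMSO for 16 hrs. Viability was read in the same wells as intracellular ATP by luminescence, 30 min at room temperature after reagent addition.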

[14] = qHTS assay for cell viability of HEK293 cells (AID 743288); conditions: ATP luminescence (CellTiter-Glo), 18 h, stronger effect = lower value; also: % is scaled to controls: 0 for no effect and ±100 for the full control effect; nearly all actives have a fitted effect of over 50% in size
In short: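 HEK293, 18 h, 37 C, ATP luminescence. Cells at 2,000/well were allowed at least 5 h to settle before dosing; CellTiter-Glo developed 30 min at RT.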

[15] = qHTS assay for cell viability of the p53RE-bla HCT-116 cell line (AID 743292); also: potency is read from the fitted curve at half-maximal effect; nearly all actives have a fitted effect of over 55% in size
In short: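 After plating at 4,000 cells per well and a 5 h rest at 37 C, HCT-116 cells carrying p53RE-bla received test chemicals in DMSO. Sixteen hours later at 37 C, CellTiter-Glo was added and luminescence recorded following 30 min at room temperature.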

[16] = target: Nuclear receptor subfamily 1 group I member 2 (Rattus norvegicus) (UniProt Q9R1A7); experiment: qHTS assay for small molecule activators of the rat pregnane X receptor (rPXR) signaling pathway (AID 651751; call rule not given here; also: 0% is about no effect); conditions: rPXR reporter cells, luciferase (One-Glo), 24 h
[17] = AP1 Signaling Pathway (AID 357; active = well fitted curve in either direction with a large enough effect, not every such curve was filed as active;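 also: ME-180 reporter cells stimulated with EGF at its EC50 level; % is scaled to controls: 0 for no effect and ±100 for the full control effect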); conditions: ME-180 AP-1-bla reporter, EGF-induced, beta-lactamase ratio, 5 h; at 7.69 µM (top of the series) unless noted
In short: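 Beta-lactamase reporter under AP-1 response element, ME-180 background. Stimulus: EC50 EGF. Compound exposure 5 h, 37 °C. Detection: CCF4, 2.5 h RT, 460/530 nm. Values: AC50 from titration.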

[18] = NFAT Signaling Pathway (AID 444; active = well fitted curve in either direction with a large enough effect, not every such curve was filed as active;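 also: carbachol stimulus at about its EC50 of 1 µM final; % is scaled to controls: 0 for no effect and ±100 for the full control effect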); conditions: Jurkat NFAT-bla M1, carbachol, beta-lactamase ratio, 5 h; at 7.69 µM (top of the series) unless noted
In short: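 Jurkat cells carrying an NFAT-driven β-lactamase reporter and co-transfected muscarinic M1 receptor were treated with compound plus carbachol (1 uM final, an EC50 level) for 5 h at 37 °C. CCF4 loading followed for 1 h at RT; 460/530 nm ratio gave %activity.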

[19] = Stat Signaling Pathway (AID 446; active = well fitted curve in either direction with a large enough effect, not every such curve was filed as active); conditions: ME-180 (cervical carcinoma) SIE beta-lactamase reporter, IL-6 stimulated, 5 h; at 7.69 µM (top of the series) unless noted
In short: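 Compound effects on IL-6-induced STAT reporter activity were measured in ME-180 cells. After overnight culture, cells were co-treated with 40 pM IL-6 for 5 hrs before beta-lactamase substrate loading at room temperature.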

[20] = target: Cytochrome P450 3A4 (Homo sapiens) (UniProt P08684); experiment: qHTS Assay for Inhibitors and Substrates of Cytochrome P450 3A4 (AID 884); also: % is scaled to controls: 0 for no effect and ±100 for the full control effect; nearly all actives have a fitted effect of over 50% in size
In short: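 Luminescent readout of luciferin produced by CYP3A4 (20 nM) dealkylation of Luciferin-PPXE, 25 uM (its KM). NADPH-driven reaction ran 60 min at RT after 10 min compound preincubation; data scaled to 57 uM ketoconazole as 100% inhibition.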

Sequence of Cytochrome P450 2C19 (Homo sapiens) (P33261 whole entry, looked up): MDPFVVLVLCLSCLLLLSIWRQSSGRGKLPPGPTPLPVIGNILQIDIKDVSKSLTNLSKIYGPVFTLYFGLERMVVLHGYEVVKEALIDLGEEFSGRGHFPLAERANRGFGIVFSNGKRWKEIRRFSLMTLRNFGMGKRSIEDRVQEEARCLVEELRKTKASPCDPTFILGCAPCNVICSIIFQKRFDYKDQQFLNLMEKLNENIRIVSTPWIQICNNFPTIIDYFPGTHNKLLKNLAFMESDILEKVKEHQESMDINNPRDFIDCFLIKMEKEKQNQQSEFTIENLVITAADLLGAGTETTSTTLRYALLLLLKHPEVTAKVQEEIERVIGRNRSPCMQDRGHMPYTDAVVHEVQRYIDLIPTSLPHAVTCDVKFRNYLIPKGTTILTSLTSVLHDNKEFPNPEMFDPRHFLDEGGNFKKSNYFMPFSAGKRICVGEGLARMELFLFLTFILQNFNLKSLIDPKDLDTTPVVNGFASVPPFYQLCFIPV
Sequence of Cytochrome P450 2D6 (Homo sapiens) (P10635 whole entry, looked up): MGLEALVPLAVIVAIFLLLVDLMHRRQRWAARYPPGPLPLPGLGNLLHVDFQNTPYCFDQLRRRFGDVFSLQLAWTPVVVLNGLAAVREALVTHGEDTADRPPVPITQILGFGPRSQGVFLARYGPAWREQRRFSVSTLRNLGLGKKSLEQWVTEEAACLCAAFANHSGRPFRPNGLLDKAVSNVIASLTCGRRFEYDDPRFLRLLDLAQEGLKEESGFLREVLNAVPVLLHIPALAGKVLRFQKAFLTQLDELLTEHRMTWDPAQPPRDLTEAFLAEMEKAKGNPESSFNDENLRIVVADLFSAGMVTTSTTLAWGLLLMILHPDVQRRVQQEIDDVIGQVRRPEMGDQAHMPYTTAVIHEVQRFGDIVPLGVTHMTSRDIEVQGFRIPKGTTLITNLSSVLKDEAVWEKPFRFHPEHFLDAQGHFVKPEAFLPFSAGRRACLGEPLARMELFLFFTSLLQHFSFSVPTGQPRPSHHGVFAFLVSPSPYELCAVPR
Sequence of Pyruvate kinase PKM (Homo sapiens) (P14618 whole entry, looked up): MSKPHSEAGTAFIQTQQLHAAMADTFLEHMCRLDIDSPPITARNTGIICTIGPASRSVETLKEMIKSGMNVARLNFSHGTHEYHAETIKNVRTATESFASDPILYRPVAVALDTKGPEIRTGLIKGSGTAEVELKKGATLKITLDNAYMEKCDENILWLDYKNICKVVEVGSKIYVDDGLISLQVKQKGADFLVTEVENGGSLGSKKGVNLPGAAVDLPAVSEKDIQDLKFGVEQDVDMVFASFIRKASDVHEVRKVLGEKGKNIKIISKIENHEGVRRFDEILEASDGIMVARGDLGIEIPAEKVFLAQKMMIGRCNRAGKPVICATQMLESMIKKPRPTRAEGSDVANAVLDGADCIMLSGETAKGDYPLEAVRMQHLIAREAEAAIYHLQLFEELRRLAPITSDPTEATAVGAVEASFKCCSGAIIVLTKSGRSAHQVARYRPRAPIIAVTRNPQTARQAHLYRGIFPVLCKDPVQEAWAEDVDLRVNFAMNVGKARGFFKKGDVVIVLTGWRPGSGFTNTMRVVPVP
Sequence of Nuclear receptor subfamily 1 group I member 2 (Rattus norvegicus) (Q9R1A7 whole entry, looked up): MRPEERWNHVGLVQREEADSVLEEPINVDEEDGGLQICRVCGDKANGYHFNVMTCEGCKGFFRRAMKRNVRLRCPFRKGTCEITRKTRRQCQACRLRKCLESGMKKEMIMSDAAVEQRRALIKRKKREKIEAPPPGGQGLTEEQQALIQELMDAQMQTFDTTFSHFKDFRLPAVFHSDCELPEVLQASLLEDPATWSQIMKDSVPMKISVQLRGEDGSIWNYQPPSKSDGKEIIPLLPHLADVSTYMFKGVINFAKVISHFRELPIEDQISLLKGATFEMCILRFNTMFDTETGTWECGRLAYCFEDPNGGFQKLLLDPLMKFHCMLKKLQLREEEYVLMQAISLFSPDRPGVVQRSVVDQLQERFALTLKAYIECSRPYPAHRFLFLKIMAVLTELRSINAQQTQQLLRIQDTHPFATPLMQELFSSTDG
Sequence of Alpha-galactosidase A (Homo sapiens) (P06280 whole entry, looked up): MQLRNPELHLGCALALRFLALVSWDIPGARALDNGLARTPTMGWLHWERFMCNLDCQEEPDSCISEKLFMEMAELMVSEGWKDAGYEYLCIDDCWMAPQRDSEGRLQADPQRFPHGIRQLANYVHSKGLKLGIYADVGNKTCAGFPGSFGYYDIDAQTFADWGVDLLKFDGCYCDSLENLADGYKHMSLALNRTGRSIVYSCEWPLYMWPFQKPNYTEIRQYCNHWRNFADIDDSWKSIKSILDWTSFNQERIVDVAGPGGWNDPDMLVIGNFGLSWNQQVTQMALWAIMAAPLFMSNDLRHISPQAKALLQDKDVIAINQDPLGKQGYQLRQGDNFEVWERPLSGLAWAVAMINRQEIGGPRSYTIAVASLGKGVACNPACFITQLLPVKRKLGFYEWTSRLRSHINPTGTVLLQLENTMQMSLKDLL
Sequence of Guanine nucleotide-binding protein G(i) subunit alpha-1 (Homo sapiens) (P63096 whole entry, looked up): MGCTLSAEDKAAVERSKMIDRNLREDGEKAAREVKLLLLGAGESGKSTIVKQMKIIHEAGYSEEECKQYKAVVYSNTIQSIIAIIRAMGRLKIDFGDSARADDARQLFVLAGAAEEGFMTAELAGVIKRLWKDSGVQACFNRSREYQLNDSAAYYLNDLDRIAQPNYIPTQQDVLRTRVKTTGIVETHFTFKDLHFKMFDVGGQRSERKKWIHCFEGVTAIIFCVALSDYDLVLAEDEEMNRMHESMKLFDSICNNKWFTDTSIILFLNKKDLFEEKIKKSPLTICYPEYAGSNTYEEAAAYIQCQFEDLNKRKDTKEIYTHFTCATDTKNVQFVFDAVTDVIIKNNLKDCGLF
Sequence of Cytochrome P450 3A4 (Homo sapiens) (P08684 whole entry, looked up): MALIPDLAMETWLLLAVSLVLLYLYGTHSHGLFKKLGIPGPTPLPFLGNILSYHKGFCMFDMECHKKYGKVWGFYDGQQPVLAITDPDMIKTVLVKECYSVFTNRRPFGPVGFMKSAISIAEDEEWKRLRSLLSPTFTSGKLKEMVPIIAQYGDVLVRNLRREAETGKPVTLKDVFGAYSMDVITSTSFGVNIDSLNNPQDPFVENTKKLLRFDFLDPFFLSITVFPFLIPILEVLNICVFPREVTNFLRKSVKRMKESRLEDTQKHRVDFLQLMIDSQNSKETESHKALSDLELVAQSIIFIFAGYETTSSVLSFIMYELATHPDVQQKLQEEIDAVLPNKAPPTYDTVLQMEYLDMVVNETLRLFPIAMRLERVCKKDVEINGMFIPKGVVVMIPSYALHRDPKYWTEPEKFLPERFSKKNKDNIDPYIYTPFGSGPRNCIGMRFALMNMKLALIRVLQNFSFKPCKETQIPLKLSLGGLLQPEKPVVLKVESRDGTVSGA
Sequence of Cytochrome P450 2C9 (Homo sapiens) (P11712 whole entry, looked up): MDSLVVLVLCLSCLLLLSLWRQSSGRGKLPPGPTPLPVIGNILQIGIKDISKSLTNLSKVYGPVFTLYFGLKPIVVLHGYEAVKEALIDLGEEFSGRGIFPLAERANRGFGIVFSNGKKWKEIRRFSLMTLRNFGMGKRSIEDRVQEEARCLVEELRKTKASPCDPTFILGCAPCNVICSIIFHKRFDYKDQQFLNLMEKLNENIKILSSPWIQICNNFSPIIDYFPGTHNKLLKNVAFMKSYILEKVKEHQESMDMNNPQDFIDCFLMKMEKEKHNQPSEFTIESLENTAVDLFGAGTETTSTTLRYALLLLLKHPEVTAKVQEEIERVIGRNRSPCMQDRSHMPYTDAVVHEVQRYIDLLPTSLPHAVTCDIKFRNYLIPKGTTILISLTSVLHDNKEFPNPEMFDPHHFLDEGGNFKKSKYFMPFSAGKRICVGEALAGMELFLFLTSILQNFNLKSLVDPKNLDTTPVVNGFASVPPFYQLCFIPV
Sequence of Pyruvate kinase (Leishmania mexicana) (Q27686 2-499 E452W): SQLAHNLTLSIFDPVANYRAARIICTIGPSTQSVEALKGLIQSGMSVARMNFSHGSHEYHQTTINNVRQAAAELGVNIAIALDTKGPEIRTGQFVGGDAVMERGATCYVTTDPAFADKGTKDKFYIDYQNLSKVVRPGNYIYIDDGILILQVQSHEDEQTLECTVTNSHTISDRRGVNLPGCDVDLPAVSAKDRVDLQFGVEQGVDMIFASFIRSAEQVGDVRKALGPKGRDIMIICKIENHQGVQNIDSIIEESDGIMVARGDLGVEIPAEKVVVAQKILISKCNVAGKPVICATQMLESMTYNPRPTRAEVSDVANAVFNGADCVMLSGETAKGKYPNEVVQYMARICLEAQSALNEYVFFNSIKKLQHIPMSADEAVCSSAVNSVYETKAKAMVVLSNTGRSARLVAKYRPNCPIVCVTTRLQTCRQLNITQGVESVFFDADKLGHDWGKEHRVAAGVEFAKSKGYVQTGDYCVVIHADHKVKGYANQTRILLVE

CN(CCOc1ccc(C[C@H](Nc2ccccc2C(=O)c2ccccc2)C(=O)O)cc1)c1ccccn1
inactive and 3.98 µM (active): Potency [4]
active: Potency [2] 10 µM | Potency [15] 50.1 µM
inactive and 31.6 nM (active): Potency [3]
inactive: outcome [1] | outcome [5] | Potency [6] | outcome [7] | outcome [8] | outcome [9] | activation [10] 1.83% | activation [11] 3.94% | outcome [12] | max response [13] 2.06% | max response [14] -5.97% | max response [16] 1.12%

C[C@@]12C(=O)OC(=O)[C@]1(C)[C@H]1CC[C@@H]2O1
active: activity change, negative = inhibition [17] -102% [at 17.2 µM] | activity change, negative = inhibition [18] -99.7% [at 17.2 µM] | activity, negative = inhibition [19] -85.9% [at 17.2 µM]

COC1=C(OC)C(=O)C(C/C=C(\C)CC/C=C(\C)CC/C=C(\C)CC/C=C(/C)CC/C=C(\C)CC/C=C(\C)CC/C=C(\C)CC/C=C(\C)CC/C=C(\C)CCC=C(C)C)=C(C)C1=O
inactive: Potency [20]
